Laboratory results: PubChem BioAssay (NCATS)
Records with an inconclusive call do not appear. Activity calls are given as the source filed them. Calls come from the whole dose curve.

These molecules were tested against Peroxisome proliferator-activated receptor delta (Homo sapiens) (UniProt Q03181) (assay: qHTS assay for small molecule agonists of peroxisome proliferator-activated receptor delta signaling (AID 588534)). Details: HEK293T PPARdelta-UAS-bla, beta-lactamase ratio, 18 h; series mostly up to 76.7 µM.
Peroxisome proliferator-activated receptor delta (Homo sapiens), sequence (Q03181 whole entry, looked up): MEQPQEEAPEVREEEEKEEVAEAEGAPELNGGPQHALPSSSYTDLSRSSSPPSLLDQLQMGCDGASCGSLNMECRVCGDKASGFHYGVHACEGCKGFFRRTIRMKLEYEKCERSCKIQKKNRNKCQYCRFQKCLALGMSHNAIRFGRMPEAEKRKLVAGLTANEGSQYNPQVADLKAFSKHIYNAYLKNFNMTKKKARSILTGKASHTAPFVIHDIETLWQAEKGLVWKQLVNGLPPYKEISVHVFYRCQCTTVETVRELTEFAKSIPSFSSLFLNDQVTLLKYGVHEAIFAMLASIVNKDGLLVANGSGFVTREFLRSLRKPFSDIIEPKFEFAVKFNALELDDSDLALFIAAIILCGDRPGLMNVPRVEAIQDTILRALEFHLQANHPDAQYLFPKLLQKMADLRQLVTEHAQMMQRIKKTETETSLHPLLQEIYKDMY
Outline: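 EC50 and efficacy values derive from Hill fits of a concentration series in a beta-lactamase reporter cell assay. Exposure is 18 hrs at 37 C, with CCF4 fluorescence as the readout.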

Compound	outcome
O=Cc1ccc(Cl)c(Cl)c1	inactive
CCOc1cccc(N)c1	inactive
Nc1cccc(S(=O)(=O)O)c1	inactive
COCCOC(=O)c1ccccc1C(=O)OCCOC	inactive
Nc1ccc2c(c1)C(=O)c1ccccc1C2=O	inactive
C/C(C=O)=C/c1ccccc1	inactive
OC1CCCC1	inactive
CCNC(=S)NCC	inactive
O=[N+]([O-])c1ccc(F)cc1F	inactive
c1ccc2n[nH]nc2c1	inactive
CCCCC(CC)CN1C(=O)C2C3C=CC(C3)C2C1=O (stereo unspecified)	inactive
